Experimental data: PubChem BioAssay (NCI)
Values joined by “and” are separate entries in the source; they are usually repeats but may differ in a detail not shown here. Equal entries are not always repeated. About 83,000 compounds went through this panel and 20% of them were active in at least one assay; those are over-represented in the sample as a whole.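 48-hour exposure, single concentration, 96-well plates; percent growth endpoint where 0 means no net growth. Active: below 10.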 Active and inactive are the calls of the source.

What was measured:
Experiment in all cases: NCI-60 one-dose screen, 48 h (100 = growth as untreated, 0 = no growth, -100 = all killed)
Settings in all cases: 10 µM unless noted
T-47D breast = tested on: T-47D breast
BT-549 breast = tested on: BT-549 breast
MDA-MB-435 melanoma = tested on: MDA-MB-435 melanoma
SW-620 colon = tested on: SW-620 colon
MCF7 breast = tested on: MCF7 breast
HCT-116 colon = tested on: HCT-116 colon
HCC-2998 colon = tested on: HCC-2998 colon
KM12 colon = tested on: KM12 colon

Measured: growth

O=C(O)c1ccc2c3ccc(C(=O)O)c4c(C(=O)O)ccc(c5ccc(C(=O)O)c1c25)c43
inactive: T-47D breast 97.2% | BT-549 breast 64.8% | MDA-MB-435 melanoma 101% | SW-620 colon 97.5% | MCF7 breast 93.3% | HCT-116 colon 90.1% | HCC-2998 colon 76.9% | KM12 colon 100%

NNC(=O)Nc1ccccc1
inactive: T-47D breast 109% | BT-549 breast 104% | MDA-MB-435 melanoma 103% | SW-620 colon 101% | MCF7 breast 89.3% | HCT-116 colon 101% | HCC-2998 colon 113% | KM12 colon 99.1%

O=C(O)C1CSCN1 (stereo not given)
inactive: T-47D breast 107% and 97.9% | BT-549 breast 99% | MDA-MB-435 melanoma 95.5% and 104% | SW-620 colon 115% and 113% | MCF7 breast 95.4% | HCT-116 colon 108% and 94.4% | KM12 colon 117% and 110%
133% (inactive) and -20.6% (active): HCC-2998 colon

COc1cc([C@@H]2c3cc4c(cc3[C@H](O)[C@H]3COC(=O)[C@@H]23)OCO4)cc(OC)c1OC
10.5% (inactive) and -40.7% (active): HCT-116 colon
active: MDA-MB-435 melanoma -23.1% and -44.3% | HCC-2998 colon -10.3% and -60.9%
inactive: T-47D breast 40.1% and 71.1% | BT-549 breast 22.3%
18.4% (inactive) and 5.61% (active): MCF7 breast
28.4% (inactive) and -3.9% (active): KM12 colon
16.7% (inactive) and 4.24% (active): SW-620 colon

COc1ccc(C(=O)C(O)c2ccc(OC)cc2)cc1 (stereo not given)
inactive: T-47D breast 103% and 92.8% | BT-549 breast 109% and 98.9% | MDA-MB-435 melanoma 117% and 111% | SW-620 colon 105% and 107% | MCF7 breast 96.7% and 98.1% | HCT-116 colon 102% and 93% | HCC-2998 colon 111% and 108% | KM12 colon 110% and 99.8%

Nc1ccc2ccc(NS(=O)(=O)N3CCCCC3)cc2c1
inactive: T-47D breast 46.8% | BT-549 breast 29% | SW-620 colon 27.9% | MCF7 breast 17.8% | KM12 colon 15%
active: MDA-MB-435 melanoma -14.7% | HCT-116 colon 9.95% | HCC-2998 colon -3.22%

Cc1cc2nc3ccc(=[N+](C)C)cc-3sc2cc1N
active: T-47D breast -25.1% and 1.21% | MDA-MB-435 melanoma -68.9% and -41.4% | SW-620 colon -19.7% and -9.28% | MCF7 breast -3.34% and -28.7% | HCT-116 colon -22.8% and 4.49% | KM12 colon 5.96% and -2.21%
inactive: BT-549 breast 48.9% and 50.4% | HCC-2998 colon 18.8%

O=[N+]([O-])c1ccc(N/N=C/C2CCCCCC2)c([N+](=O)[O-])c1
inactive: T-47D breast 84% | BT-549 breast 91% | MDA-MB-435 melanoma 87.6% | SW-620 colon 79% | MCF7 breast 94.8% | HCT-116 colon 103% | HCC-2998 colon 106% | KM12 colon 71.6%

O=C1C=CC[C@H](/C=C/c2ccccc2)O1
17.5% (inactive) and 4.07% (active): MDA-MB-435 melanoma
24.9% (inactive) and 4.24% (active): BT-549 breast
inactive: HCC-2998 colon 26.1% and 32.3% | KM12 colon 43.1% and 35.6%
active: MCF7 breast 0.837% and 1.92% | HCT-116 colon 5.79% and -18.5%
67.9% (inactive) and 9.64% (active): T-47D breast
16.4% (inactive) and -39.2% (active): SW-620 colon

Cc1ccc(N)cc1S(=O)(=O)O
inactive: T-47D breast 103% and 117% | BT-549 breast 97.9% | MDA-MB-435 melanoma 115% and 109% | SW-620 colon 104% and 105% | MCF7 breast 105% and 98.8% | HCT-116 colon 103% | HCC-2998 colon 109% and 108% | KM12 colon 98.7% and 104%

O=[N+]([O-])c1ccc(NC2CCCCC2)nc1
inactive: T-47D breast 102% | BT-549 breast 114% and 106% | MDA-MB-435 melanoma 102% and 112% | SW-620 colon 103% and 109% | MCF7 breast 110% and 102% | HCT-116 colon 108% and 101% | HCC-2998 colon 105% and 96.3% | KM12 colon 111% and 103%

CCCCCc1cc[n+](CC(=O)c2ccccc2)cc1
inactive: T-47D breast 95.4% and 101% | BT-549 breast 95.9% | MDA-MB-435 melanoma 105% | SW-620 colon 96.7% and 104% | MCF7 breast 104% and 93.7% | HCT-116 colon 95.3% and 91.9% | HCC-2998 colon 105% | KM12 colon 102% and 104%

CCN(CC)C(CC(=O)c1ccccc1)C(=O)c1ccccc1 (stereo not given)
active: SW-620 colon -7.93%
inactive: T-47D breast 77.8% | BT-549 breast 102% | MDA-MB-435 melanoma 99.2% | MCF7 breast 53.2% | HCT-116 colon 92% | HCC-2998 colon 108% | KM12 colon 109%

O=C(N=C1C(=O)C2(CCCCC2)C2(N=C(c3ccccc3)OC2=O)C12CCCCC2)c1ccccc1 (stereo not given)
inactive: T-47D breast 35.7% | BT-549 breast 86.9% | MDA-MB-435 melanoma 89.1% | SW-620 colon 71.5% | MCF7 breast 51.3% | HCT-116 colon 39.5% | HCC-2998 colon 59.2% | KM12 colon 55.6%

O=c1[nH]nnc2cc(Cl)ccc12
inactive: T-47D breast 106% and 98.4% | BT-549 breast 110% | MDA-MB-435 melanoma 104% and 102% | SW-620 colon 95.3% and 99.8% | MCF7 breast 114% and 94.5% | HCT-116 colon 104% and 103% | HCC-2998 colon 109% and 98.7% | KM12 colon 101% and 102%

COc1ccc(CCn2cnn3c(=O)c4ccccc4nc3c2=O)cc1OC
inactive: T-47D breast 113% and 103% | BT-549 breast 91.4% and 114% | MDA-MB-435 melanoma 103% and 119% | SW-620 colon 101% and 112% | MCF7 breast 106% and 100% | HCT-116 colon 99.4% and 107% | HCC-2998 colon 104% and 111% | KM12 colon 94.4% and 103%

S=c1ccc2ccccc2[nH]1
inactive: T-47D breast 90.1% and 91.2% | BT-549 breast 100% and 104% | MDA-MB-435 melanoma 110% and 104% | SW-620 colon 106% and 104% | MCF7 breast 99.5% and 103% | HCT-116 colon 95.9% and 102% | HCC-2998 colon 111% and 107% | KM12 colon 106% and 103%

Cc1cc(=NO)cc(C)n1O
inactive: T-47D breast 94.4% | BT-549 breast 82.8% | MDA-MB-435 melanoma 106% | SW-620 colon 100% | MCF7 breast 87.6% | HCT-116 colon 97.3% | HCC-2998 colon 120% | KM12 colon 110%

CC(CN(C)C)CN1c2ccccc2Sc2ccccc21 (stereo not given)
inactive: T-47D breast 79.4% and 88.3% | BT-549 breast 79% and 91.8% and 80.2% | MDA-MB-435 melanoma 76.3% and 85% and 75.7% | SW-620 colon 86.9% and 83.8% and 88.8% | MCF7 breast 88.2% and 94.2% and 82.2% | HCT-116 colon 59.3% and 63.9% and 94.9% | HCC-2998 colon 78.4% and 97.8% and 83.4% | KM12 colon 95.4% and 104% and 89.5%

S=c1nn[nH]n1C1CCCCC1
inactive: T-47D breast 124% | BT-549 breast 125% | MDA-MB-435 melanoma 102% | SW-620 colon 99.8% | MCF7 breast 101% | HCT-116 colon 101% | HCC-2998 colon 113% | KM12 colon 110%
